According to PubChem BioAssay AID1159580 (chemical genetic matrix, 2015):
Where “and” joins values, the source holds several entries; their conditions need not be identical. Equal values may be shown once. Screen size: about 5,500 compounds; about 2,000 (36%) were called active. Roughly 18% stayed inconclusive and do not appear here. Cut-off read from the data, not from the text of the source: active = normalized growth mostly below about 0.91 (no sharp cut-off); inconclusive = no clear call, values can overlap the other calls; inactive = mostly above about 0.92. Some of the results follow.

Assay: chemical genetic growth profiling, strain panel (AID 1159580);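 note: tested at 20 µM; growth read once vehicle control cultures reached saturation at 30 °C; 1 = growth at the plate median or of vehicle wells; lower values mean less growth of the strain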
Settings: S. cerevisiae deletion strains, growth OD

Measured: normalized growth

NS(=O)(=O)c1cc2c(cc1C(F)(F)F)NC(Cc1ccccc1)NS2(=O)=O (stereo not drawn)
inactive: locus YAL021C, strain ccr4, hits give low values 1 | locus YAL026C, strain drs2, hits give low values 0.979 | locus YAL030W, strain snc1, hits give low values 0.989 | locus YBL061C, strain skt5, hits give low values 0.986 | locus YBR009C, strain hhf1, hits give low values 0.988 | locus YBR021W, strain FUR4, hits give low values 1.02 | locus YBR023C, strain chs3, hits give low values 0.992 | locus YBR171W, strain sec66, hits give low values 0.981 | locus YBR229C, strain ROT2, hits give low values 1 | locus YBR231C, strain swc5, hits give low values 0.986 | locus YBR279W, strain paf1, hits give low values 1 | locus YCL011C, strain gbp2, hits give low values 0.973 | locus YCL016C, strain dcc1, hits give low values 0.988 | locus YCL029C, strain bik1, hits give low values 1.01 | locus YCL061C, strain MRC1, hits give low values 0.991 | locus YCL069W, strain vba3, hits give low values 1 | locus YCR088W, strain abp1, hits give low values 0.993 | locus YDL005C, strain med2, hits give low values 0.991 | locus YDL035C, strain GPR1, hits give low values 1.02 | locus YDL040C, strain nat1, hits give low values 1.01 | locus YDL074C, strain BRE1, hits give low values 0.969 | locus YDL101C, strain DUN1, hits give low values 1 | locus YDL134C, strain PPH21, hits give low values 1.02 | locus YDL185W, strain tfp1, hits give low values 1.01 | locus YDL192W, strain arf1, hits give low values 1.01 | locus YDR001C, strain nth1, hits give low values 0.98 | locus YDR069C, strain doa4, hits give low values 0.997 | locus YDR101C, strain arx1, hits give low values 0.985 | locus YDR137W, strain rgp1, hits give low values 0.977 | locus YDR159W, strain sac3, hits give low values 0.991 | locus YDR162C, strain NBP2, hits give low values 1.01 | locus YDR195W, strain ref2 0.983 | locus YDR297W, strain sur2, hits give low values 0.986 | locus YDR318W, strain mcm21, hits give low values 1.01 | locus YDR334W, strain swr1, hits give low values 0.953 | locus YDR335W, strain msn5, hits give low values 0.991 | locus YDR388W, hits give low values 1.01 | locus YDR392W, strain spt3, hits give low values 0.943 | locus YDR502C, strain sam2, hits give low values 0.996 | locus YEL003W, strain gim4, hits give low values 0.983 | locus YEL037C, strain rad23, hits give low values 0.984 | locus YEL061C, strain CIN8 (second series), hits give low values 0.989 | locus YEL061C, strain CIN8, hits give low values 1 | locus YER015W, strain faa2, hits give low values 0.992 | locus YER016W, strain bim1, hits give low values 0.992 | locus YER110C, hits give low values 1.02 | locus YER111C, strain swi4, hits give low values 0.999 | locus YER155C, strain BEM2 (second series), hits give low values 0.974 | locus YER155C, strain BEM2, hits give low values 0.999 | locus YER167W, strain BCK2, hits give low values 1.01 | locus YFR010W, strain ubp6, hits give low values 0.971 | locus YGL078C, strain dbp3, hits give low values 0.995 | locus YGL086W, strain mad1, hits give low values 0.99 | locus YGL167C, strain pmr1, hits give low values 0.989 | locus YGL173C, strain kem1, hits give low values 0.981 | locus YGL227W, strain vid30, hits give low values 1 | locus YGL240W, strain doc1, hits give low values 0.984 | locus YGL248W, strain PDE1, hits give low values 0.999 | locus YGL253W, strain hxk2, hits give low values 0.998 | locus YGR135W, strain pre9, hits give low values 1.04 | locus YGR229C, strain SMI1, hits give low values 1 | locus YGR252W, strain gcn5, hits give low values 1.01 | locus YHR013C, strain ard1, hits give low values 0.967 | locus YHR027C, strain rpn1, hits give low values 0.971 | locus YHR030C, strain SLT2, hits give low values 1 and 0.973 | locus YHR079C, strain IRE1 (second series), hits give low values 1.01 | locus YHR079C, strain IRE1, hits give low values 0.98 | locus YHR094C, strain hxt1, hits give low values 1.01 | locus YHR129C, strain ARP1, hits give low values 1.01 | locus YHR142W, strain chs7, hits give low values 0.96 | locus YHR200W, strain rpn10, hits give low values 1.01 | locus YIL066C, strain RNR3, hits give low values 0.999 | locus YIL073C, strain SPO22, hits give low values 1.05 | locus YIL125W, strain kgd1, hits give low values 0.999 | locus YIR030C, strain dcg1, hits give low values 1.01 | locus YJL092W, strain hpr5, hits give low values 1 | locus YJL095W, strain BCK1 (second series), hits give low values 0.997 | locus YJL095W, strain BCK1, hits give low values 0.97 and 0.978 | locus YJL115W, strain asf1, hits give low values 0.966 | locus YJL129C, strain trk1, hits give low values 1 | locus YJL134W, strain LCB3, hits give low values 1 | locus YJL154C, strain vps35, hits give low values 0.985 | locus YJL164C, strain tpk1, hits give low values 0.984 | locus YJL166W, strain qcr8, hits give low values 0.97 | locus YJL168C, strain set2, hits give low values 1.01 | locus YJL187C, strain SWE1 (second series), hits give low values 0.984 | locus YJL187C, strain SWE1, hits give low values 0.994 | locus YJR043C, strain POL32, hits give low values 0.982
